Experimental data: article PMC8384837, “Expanding the binding specificity for RNA recognition by a PUF domain”
Positions count from the first letter of the chain named.

Key:
Assay in all cases: yeast three-hybrid, YBZ-1, SC-Leu-His + 0.5 mM 3-AT, 4 days
Conditions in all cases: tags: N-Gal4 AD-HA kept; label: inside an RPR1-promoter hybrid RNA with tandem MS2 sites; ssRNA
PUM1 PUF domain R8-KKP = PUM1 PUF domain R8-KKP (Homo sapiens, UniProt Q14671 828-1176, N1122K;Y1123K;Q1126P)
How it was run: (§1)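 Pumilio-1 PUF domain libraries, randomized at the three base-contacting residues of each repeat, were co-expressed with matching RNA elements from a centromeric plasmid in strain YBZ-1, which carries a LexA–MS2 coat fusion and a HIS3 reporter. Transformants grew for four days on SC-Leu (input) or on SC-Leu-His + 0.5 mM 3-AT (selection), and the repeat regions were PCR-amplified and Illumina-sequenced. The interaction score is the log change in variant frequency from input to selection. That logarithm is base 2, with a pseudocount of 1 where a variant was absent.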

PUM1 PUF domain R6-AFE = target: T1, PUM1 PUF domain R6-AFE (Homo sapiens, UniProt Q14671 828-1176, N1043A;Y1044F;Q1047E)
T1 sequence: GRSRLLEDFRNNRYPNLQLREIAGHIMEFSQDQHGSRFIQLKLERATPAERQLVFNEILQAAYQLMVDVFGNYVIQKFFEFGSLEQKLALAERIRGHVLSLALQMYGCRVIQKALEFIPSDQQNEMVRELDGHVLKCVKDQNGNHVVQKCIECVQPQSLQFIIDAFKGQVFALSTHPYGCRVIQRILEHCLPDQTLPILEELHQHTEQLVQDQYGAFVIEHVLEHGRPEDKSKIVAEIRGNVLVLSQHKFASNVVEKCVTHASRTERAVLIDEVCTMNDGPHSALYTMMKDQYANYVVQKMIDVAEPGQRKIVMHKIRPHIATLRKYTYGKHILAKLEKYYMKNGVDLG
How it was run: as §1

PUM1 PUF domain R5-TRF = PUM1 PUF domain R5-TRF (Homo sapiens, UniProt Q14671 828-1176, C1007T;Q1011F)
How it was run: as §1

PUM1 PUF domain R5-GRN = PUM1 PUF domain R5-GRN (Homo sapiens, UniProt Q14671 828-1176, C1007G;Q1011N)
How it was run: as §1

PUM1 PUF domain R2-SWP = PUM1 PUF domain R2-SWP (Homo sapiens, UniProt Q14671 828-1176, N899S;Y900W;Q903P)
How it was run: as §1

PUM1 PUF domain R2-AWD = PUM1 PUF domain R2-AWD (Homo sapiens, UniProt Q14671 828-1176, N899A;Y900W;Q903D)
How it was run: as §1

PUM1 PUF domain R1-IRR = PUM1 PUF domain R1-IRR (Homo sapiens, UniProt Q14671 828-1176, S863I;Q867R)
How it was run: as §1

PUM1 PUF domain R1-RKD = PUM1 PUF domain R1-RKD (Homo sapiens, UniProt Q14671 828-1176, S863R;R864K;Q867D)
How it was run: as §1

PUM1 PUF domain R4-EYA = PUM1 PUF domain R4-EYA (Homo sapiens, UniProt Q14671 828-1176, N971E;H972Y;Q975A)
How it was run: as §1

PUM1 PUF domain R5-EYG = PUM1 PUF domain R5-EYG (Homo sapiens, UniProt Q14671 828-1176, C1007E;R1008Y;Q1011G)
How it was run: as §1

PUM1 PUF domain R5-RDG = PUM1 PUF domain R5-RDG (Homo sapiens, UniProt Q14671 828-1176, C1007R;R1008D;Q1011G)
How it was run: as §1

PUM1 PUF domain R5-KRQ = PUM1 PUF domain R5-KRQ (Homo sapiens, UniProt Q14671 828-1176, C1007K)
How it was run: as §1

PUM1 PUF domain R3-GRL = PUM1 PUF domain R3-GRL (Homo sapiens, UniProt Q14671 828-1176, C935G;Q939L)
How it was run: as §1

PUM1 PUF domain R3-ACR = PUM1 PUF domain R3-ACR (Homo sapiens, UniProt Q14671 828-1176, C935A;R936C;Q939R)
How it was run: as §1

PUM1 PUF domain R1-KRT = PUM1 PUF domain R1-KRT (Homo sapiens, UniProt Q14671 828-1176, S863K;Q867T)
How it was run: as §1

PUM1 PUF domain R7-RTM = PUM1 PUF domain R7-RTM (Homo sapiens, UniProt Q14671 828-1176, S1079R;N1080T;E1083M)
How it was run: as §1

PUM1 PUF domain R5-PRQ = PUM1 PUF domain R5-PRQ (Homo sapiens, UniProt Q14671 828-1176, C1007P)
How it was run: as §1

PUM1 PUF domain R8-RGW = PUM1 PUF domain R8-RGW (Homo sapiens, UniProt Q14671 828-1176, N1122R;Y1123G;Q1126W)
How it was run: as §1

PUM1 PUF domain R6-HWL = target: T2, PUM1 PUF domain R6-HWL (Homo sapiens, UniProt Q14671 828-1176, N1043H;Y1044W;Q1047L)
T2 sequence: T1 sequence with A216H, F217W, E220L
How it was run: as §1

PUM1 PUF domain R3-IWM = PUM1 PUF domain R3-IWM (Homo sapiens, UniProt Q14671 828-1176, C935I;R936W;Q939M)
How it was run: as §1

## GGCUAGAACUAGUGGAUCCCCCGGCGCCCGGCGGCUCGAGCCCGGGUAAGCGUAAAUAGUCUGCAUGCCGCCGGGCGCCAUGCCUGCAGGUCGACUCUAGAAAACAUG
PUM1 PUF domain R8-KKP
  binding signal: 3.24 log2 enrichment (interaction score)

## GGCUAGAACUAGUGGAUCCCCCGGCGCCCGGCGGCUCGAGCCCGGGUAAGUGAAAAUAGUCUGCAUGCCGCCGGGCGCCAUGCCUGCAGGUCGACUCUAGAAAACAUG
PUM1 PUF domain R6-AFE
  binding signal: 3.96 log2 enrichment (interaction score)

## GGCUAGAACUAGUGGAUCCCCCGGCGCCCGGCGGCUCGAGCCCGGGUAAGUGUUAAUAGUCUGCAUGCCGCCGGGCGCCAUGCCUGCAGGUCGACUCUAGAAAACAUG
PUM1 PUF domain R5-TRF
  binding signal: 3.8 log2 enrichment (interaction score)
PUM1 PUF domain R5-GRN
  binding signal: 3.83 log2 enrichment (interaction score)

## GGCUAGAACUAGUGGAUCCCCCGGCGCCCGGCGGCUCGAGCCCGGGUAAGUGUAAAGAGUCUGCAUGCCGCCGGGCGCCAUGCCUGCAGGUCGACUCUAGAAAACAUG
PUM1 PUF domain R2-SWP
  binding signal: 7.17 log2 enrichment (interaction score)

## GGCUAGAACUAGUGGAUCCCCCGGCGCCCGGCGGCUCGAGCCCGGGUAAGUGUAAAAAGUCUGCAUGCCGCCGGGCGCCAUGCCUGCAGGUCGACUCUAGAAAACAUG
PUM1 PUF domain R2-AWD
  binding signal: 6.66 log2 enrichment (interaction score)
PUM1 PUF domain R2-SWP
  binding signal: 5.19 log2 enrichment (interaction score)

## GGCUAGAACUAGUGGAUCCCCCGGCGCCCGGCGGCUCGAGCCCGGGUAAGUGUAAAUUGUCUGCAUGCCGCCGGGCGCCAUGCCUGCAGGUCGACUCUAGAAAACAUG
PUM1 PUF domain R1-IRR
  binding signal: 2.12 log2 enrichment (interaction score)
PUM1 PUF domain R1-RKD
  binding signal: 2.73 log2 enrichment (interaction score)

## GGCUAGAACUAGUGGAUCCCCCGGCGCCCGGCGGCUCGAGCCCGGGUAAGUGUACAUAGUCUGCAUGCCGCCGGGCGCCAUGCCUGCAGGUCGACUCUAGAAAACAUG
PUM1 PUF domain R4-EYA
  binding signal: 0.75 log2 enrichment (interaction score)

## GGCUAGAACUAGUGGAUCCCCCGGCGCCCGGCGGCUCGAGCCCGGGUAAGUGUGAAUAGUCUGCAUGCCGCCGGGCGCCAUGCCUGCAGGUCGACUCUAGAAAACAUG
PUM1 PUF domain R5-EYG
  binding signal: 4.35 log2 enrichment (interaction score)
PUM1 PUF domain R5-RDG
  binding signal: 2.49 log2 enrichment (interaction score)
PUM1 PUF domain R5-KRQ
  binding signal: 0.49 log2 enrichment (interaction score)
PUM1 PUF domain R5-GRN
  binding signal: 2.92 log2 enrichment (interaction score)

## GGCUAGAACUAGUGGAUCCCCCGGCGCCCGGCGGCUCGAGCCCGGGUAAGUGUAAUUAGUCUGCAUGCCGCCGGGCGCCAUGCCUGCAGGUCGACUCUAGAAAACAUG
PUM1 PUF domain R3-GRL
  binding signal: 0.66 log2 enrichment (interaction score)
PUM1 PUF domain R3-ACR
  binding signal: 3.08 log2 enrichment (interaction score)

## GGCUAGAACUAGUGGAUCCCCCGGCGCCCGGCGGCUCGAGCCCGGGUAAGUGUAAAUGGUCUGCAUGCCGCCGGGCGCCAUGCCUGCAGGUCGACUCUAGAAAACAUG
PUM1 PUF domain R1-KRT
  binding signal: 4.9 log2 enrichment (interaction score)

## GGCUAGAACUAGUGGAUCCCCCGGCGCCCGGCGGCUCGAGCCCGGGUAAGUGUAAAUCGUCUGCAUGCCGCCGGGCGCCAUGCCUGCAGGUCGACUCUAGAAAACAUG
PUM1 PUF domain R1-IRR
  binding signal: 2.25 log2 enrichment (interaction score)

## GGCUAGAACUAGUGGAUCCCCCGGCGCCCGGCGGCUCGAGCCCGGGUAAGUCUAAAUAGUCUGCAUGCCGCCGGGCGCCAUGCCUGCAGGUCGACUCUAGAAAACAUG
PUM1 PUF domain R7-RTM
  binding signal: 0.72 log2 enrichment (interaction score)

## GGCUAGAACUAGUGGAUCCCCCGGCGCCCGGCGGCUCGAGCCCGGGUAAGUGUAAAUAGUCUGCAUGCCGCCGGGCGCCAUGCCUGCAGGUCGACUCUAGAAAACAUG
PUM1 PUF domain R5-PRQ
  binding signal: 3.84 log2 enrichment (interaction score)
PUM1 PUF domain R6-AFE
  binding signal: 1.28 log2 enrichment (interaction score)
PUM1 PUF domain R5-KRQ
  binding signal: 2.89 log2 enrichment (interaction score)
PUM1 PUF domain R8-RGW
  binding signal: 2.47 log2 enrichment (interaction score)
PUM1 PUF domain R6-HWL
  binding signal: 6.48 log2 enrichment (interaction score)
PUM1 PUF domain R5-TRF
  binding signal: 3.08 log2 enrichment (interaction score)
PUM1 PUF domain R3-GRL
  binding signal: 2.71 log2 enrichment (interaction score)
PUM1 PUF domain R3-ACR
  binding signal: 0.84 log2 enrichment (interaction score)
PUM1 PUF domain R5-GRN
  binding signal: 3.37 log2 enrichment (interaction score)
PUM1 PUF domain R4-EYA
  binding signal: 2.34 log2 enrichment (interaction score)

## GGCUAGAACUAGUGGAUCCCCCGGCGCCCGGCGGCUCGAGCCCGGGUAAGUGUAUAUAGUCUGCAUGCCGCCGGGCGCCAUGCCUGCAGGUCGACUCUAGAAAACAUG
PUM1 PUF domain R4-EYA
  binding signal: 3.44 log2 enrichment (interaction score)

## GGCUAGAACUAGUGGAUCCCCCGGCGCCCGGCGGCUCGAGCCCGGGUAAGUUUAAAUAGUCUGCAUGCCGCCGGGCGCCAUGCCUGCAGGUCGACUCUAGAAAACAUG
PUM1 PUF domain R7-RTM
  binding signal: 2.58 log2 enrichment (interaction score)

## GGCUAGAACUAGUGGAUCCCCCGGCGCCCGGCGGCUCGAGCCCGGGUAAGUGGAAAUAGUCUGCAUGCCGCCGGGCGCCAUGCCUGCAGGUCGACUCUAGAAAACAUG
PUM1 PUF domain R6-AFE
  binding signal: 3.97 log2 enrichment (interaction score)

## GGCUAGAACUAGUGGAUCCCCCGGCGCCCGGCGGCUCGAGCCCGGGUAAGUGUAAGUAGUCUGCAUGCCGCCGGGCGCCAUGCCUGCAGGUCGACUCUAGAAAACAUG
PUM1 PUF domain R3-IWM
  binding signal: 4.14 log2 enrichment (interaction score)
PUM1 PUF domain R3-ACR
  binding signal: 4.11 log2 enrichment (interaction score)

## GGCUAGAACUAGUGGAUCCCCCGGCGCCCGGCGGCUCGAGCCCGGGUAAGUGUCAAUAGUCUGCAUGCCGCCGGGCGCCAUGCCUGCAGGUCGACUCUAGAAAACAUG
PUM1 PUF domain R5-KRQ
  binding signal: 5.21 log2 enrichment (interaction score)
PUM1 PUF domain R5-GRN
  binding signal: 1.4 log2 enrichment (interaction score)
